An excerpt weighted towards active compounds, which were near 11% of everything screened.
NS1 inh: inhibitors of influenza NS1 protein function | Potency, µM (highest dose often 46.1 µM), for inactives: top-dose activity, positive = more growth | hit rate 0.4% among 270,000 | AID 2326; calls by dose curve; also: actives are rising curves; nearly all actives have a fitted effect of over 50% in size
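A cell-based growth assay was used: compounds that relieve NS1-induced slow growth of budding yeast raise OD600. Assay medium was yeast nitrogen base with ammonium sulphate and -URA supplement, pH 6.0, with 2% galactose.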
HCV inh: blocks hepatitis C virus; AID 651820; hit rate 3.4% among 340,000; Potency, µM (top dose mostly 41.8 µM), for the others: top-dose activity change, negative = inhibition, usual class: inhibitors; Huh7.5.1 HCVcc-Cre infection, luciferase reporter, 44 h; also: % is scaled to controls: 0 for no effect and ±100 for the full control effect
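Luciferase read-out (15 sec integration) after a 15 min room-temperature substrate step quantifies HCVcc-Cre infection. Cells, 1,000 per well, had compound added 4 h post-plating, then virus at ~0.5 moi, and were cultured 44 h.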
Pf growth 96h: inhibits malaria parasite growth, 96 h | hit rate 6.9% among 320,000 | Potency, µM (top dose mostly 28.7 µM), inactives show at the highest dose activity change, negative = inhibition, actives largely listed as inhibitors | P. falciparum luciferase reporter growth, 96 h; also: % is scaled to controls: 0 for no effect and ±100 for the full control effect
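P. falciparum expressing integrated firefly luciferase grown in erythrocytes (2% hematocrit, 0.05% parasitemia final) with compounds for 96 hours at 37 C, 5% CO2. Growth inhibition read as loss of luminescence after adding luciferase detection reagent.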
Pf growth 48h: inhibits P. falciparum growth in the first generation, 48 h. hit rate 5.9% among 310,000. Potency, µM (series often up to 28.7 µM), for the others: at the top dose activity change, negative = inhibition, actives largely listed as inhibitors. AID 504832. P. falciparum luciferase growth in erythrocytes, 48 h; also: % is scaled to controls: 0 for no effect and ±100 for the full control effect
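In quantitative HTS format, infected erythrocytes bearing luciferase-reporter parasites were treated for a single generation at 37 C. Luminescence after adding detection reagent served as the growth measure.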
Vaccinia Venus: vaccinia inhibition (Venus reporter) | Vaccinia virus Venus reporter expression, fluorescence | Potency, µM (doses to about 36.5 µM), for inactives: at the top dose activity change, negative = inhibition, actives largely listed as inhibitors | hit rate 0.46% among 330,000; calls by dose curve; tested in A549 cells; also: % is scaled to controls: 0 for no effect and ±100 for the full control effect; nearly all actives have a fitted effect of over 30% in size
Vaccinia mCherry: vaccinia inhibition (mCherry reporter) | Vaccinia virus mCherry reporter infection, fluorescence | Potency, µM (titrated, usually from 36.5 µM), inactives show top-dose activity change, negative = inhibition, actives largely listed as inhibitors | hit rate 0.63% among 310,000 | AID 720579; calls by dose curve; tested in A549 cells; also: % is scaled to controls: 0 for no effect and ±100 for the full control effect; nearly all actives have a fitted effect of over 35% in size
Active calls of the source: *; i = inactive; ? = inconclusive; . = not tested or not shown; [ ] = remark or other dose. Unless noted, calls follow the shape of the dose curve; as a rule, active = well fitted inhibition curve with a large enough effect; inconclusive = small, poorly fitted or top-dose-only effect, or another doubt; inactive = no such curve, though single readings can be large or run the other way. Potency is read from the fitted curve at half-maximal effect.

SMILES	NS1 inh	HCV inh	Pf growth 96h	Pf growth 48h	Vaccinia Venus	Vaccinia mCherry
O=C(NCC(c1ccc(F)cc1)N1CCOCC1)c1nn(-c2ccccc2)c(=O)c2ccccc12 (configuration not stated)	.	?	?	9.3µM*	.	.
CC1CCC(NC(=O)Cn2c(=O)oc3ccccc32)CC1 (configuration not stated)	13%	0%	?	-1%	.	.
CCCC(C)C1C(C#N)=C(N)Oc2c1c(=O)oc1ccccc21 (configuration not stated)	?	4%	1%	-23%	-9%	.
CCCC(=O)N1CCN(c2ccc(NC(=O)c3cccs3)cc2Cl)CC1	-4%	22%	126%	?	-15%	-3%
CN(C(=O)C1CCN(S(=O)(=O)c2cccs2)CC1)C1CCCCC1	2%	21%	1.7µM*	-16%	-11%	-14%
COc1ccc(NS(=O)(=O)c2cc(C(=O)N3CCN(C/C=C/c4ccccc4)CC3)ccc2C)cc1	.	?	?	12µM*	-22%	-12%
CCc1cccc(C)c1NC(=O)CCCSc1nc2ccccc2s1	-22%	?	?	?	-27%	-13%
CCOc1ccccc1N1CCN(C2=C(NS(=O)(=O)c3cccs3)C(=O)c3ccccc3C2=O)CC1	?	?	.	10µM*	?	.
CCOC(=O)c1[nH]c2ccccc2c1NC(=O)c1ccc(S(=O)(=O)N2CCCCC2)cc1	-25%	-16%	9.3µM*	?	-9%	i
COc1cc(NC(=O)CSc2nc3ccccc3cc2Cc2ccccc2)cc(OC)c1	6%	?	?	12µM*	-17%	-27%
C[C@@H]1[C@@H](Sc2ccccc2)CC(=O)O[C@@H]1c1ccc(-c2ccccc2)cc1	.	?	.	.	2.5µM*	?
CC(C)=CCC1=C(OCC(=O)O)C(=O)c2ccccc2C1=O	-17%	-5%	2.9µM*	13µM*	.	.
CCc1nnc(NC(=O)CSc2nnc(CSc3nc(C)cc(C)n3)n2C)s1	3%	-9%	?	9%	.	.
CCCCCCCCCCCCN1C/C(=C\C(=O)OCC)c2cc(C(F)(F)F)ccc2S1(=O)=O	5%	30%	30%	?	-6%	i
Cc1ccc(C)c(SCC(=O)Nc2cc(S(=O)(=O)N3CCOCC3)ccc2C)c1	.	?	?	?	-21%	-30%
Cc1ccc(N(C(C)C(=O)Nc2cc(Cl)ccc2Oc2ccccc2)S(C)(=O)=O)cc1 (configuration not stated)	25%	-10%	7.4µM*	4.7µM*	?	?
N#CC1=C(N)n2c(s/c(=C\c3cccs3)c2=O)=C(C#N)C1c1cccs1 (configuration not stated)	25%	0.5µM*	-11%	31%	7%	i
COc1ccc(Cl)cc1NC(=O)CN(C)CC(=O)Nc1ccc(Br)cc1	.	?	-24%	-16%	?	-22%
CCOc1ccc(OCC)c(NC(=O)CC2Oc3ccccc3NC2=O)c1 (configuration not stated)	-24%	?	4%	.	-7%	11%
Cc1[nH][nH]c(=O)c1C(c1ccccc1[N+](=O)[O-])C(C#N)C#N (configuration not stated)	.	6%	13µM*	-5%	-6%	-6%
CCOC(=O)C1=CN(c2cccc(F)c2)C=C(C(=O)OCC)C1c1cc(OC)c(O)c([N+](=O)[O-])c1	9%	4%	?	10µM*	-25%	-7%
Cc1cc2c(cc1C)CSC(c1ccc(O)cc1)SC2	-11%	1%	1%	72%	-8%	-22%
CCCc1ccc(OCC(O)CN2CCc3ccccc3C2)cc1 (configuration not stated)	-22%	?	-30%	34%	.	.
CCc1ccc(C2c3[nH]c4ccccc4c3CCN2C(=O)c2ccc(=O)n(C)n2)cc1 (configuration not stated)	17%	0%	?	8.3µM*	-16%	-10%
COn1c(=O)c(-c2ccc(C)cc2)[n+]([O-])c2ccccc21	1%	3%	104%	41%	.	.
SMILES	NS1 inh	HCV inh	Pf growth 96h	Pf growth 48h	Vaccinia Venus	Vaccinia mCherry
COC(=O)c1ccc(CN2[C@H](C(=O)OC)C[C@@]3(O)[C@H](O)[C@H](O)[C@H](O)C[C@@H]23)cc1	5%	6%	74%	67%	0%	i
COc1cccc(NC(=O)CSc2ccc(-c3sc(C)nc3C)nn2)c1	-4%	32µM*	?	?	-20%	?
CCn1cc(C(=O)O)c(=O)c2cc(Br)ccc21	-61%	11%	.	2.6µM*	-28%	-8%
COc1ccc(-c2nc3ccccn3c2NC2CCCCC2)cc1SC1CCCCC1	.	?	?	12µM*	?	?
O=C(CCNS(=O)(=O)c1ccc2c(c1)CCC(=O)N2)Nc1ccc2c(c1)OCCO2	0%	-1%	?	31%	.	.
COc1ccc(-c2ccc3oc(-c4ccsc4)cc(=O)c3c2)cc1F	.	10%	.	.	4%	31%
COc1ccc(Cl)cc1NC(=O)CN(C)C(=O)c1cc2c(F)cccc2s1	.	4µM*	?	7.4µM*	.	.
Cc1ccc(SC(C)C(=O)NCCC2=CCCCC2)cc1 (configuration not stated)	-4%	-5%	12µM*	0%	-1%	-9%
COCCNC(=S)N(CCc1c(C)[nH]c2ccc(OC)cc12)Cc1ccco1	-1%	?	245%	9.3µM*	-14%	-17%
CC(C)c1nc(SCC(=O)Nc2nc3c(s2)CCCC3)c2ccccc2n1	-2%	?	?	?	6%	-12%
COc1ccc(-n2nc3c(c2NC(=O)c2ccc(Br)o2)CS(=O)(=O)C3)cc1	-2%	12%	?	-3%	.	.
Cc1cc(C)c(C#N)c(N2CCCC(C(N)=O)C2)n1 (configuration not stated)	2%	10%	12µM*	-15%	-22%	i
O=S(Cc1ccc(Br)cc1)Cc1nnc(SCc2ccc(Cl)cc2)n1-c1ccccc1 (configuration not stated)	?	6.3µM*	?	?	?	i
COc1cccc(-c2csc(NC3OC(=O)c4c3ccc(OC)c4OC)n2)c1 (configuration not stated)	-9%	-27%	144%	86%	-16%	?
Cc1cc(C)c2c(=O)n(CC(=O)Nc3ccc(Cl)cc3)sc2n1	-107%	-9%	-1%	4%	-27%	0%
Cc1cc(C)n(CC(=O)NNC(=O)COc2ccc(F)cc2Br)n1	.	11%	24%	5%	.	.

Assay outcomes (PubChem BioAssay)
